# For some of these results: Entries with a potency or affinity are not part of this list. Calls of active or inactive are those of the source.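 How the source made its calls, unless noted: active means primary screen activator hit with a dose response curve and TRPC4 channel activation at any tested dose; inactive means no activation, no dose response, or not a primary hit.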
# Tests used:
# [1] = system: TRPC4 beta (transient receptor potential cation channel C4), mouse; assay: TRPC4 cation channel opening, retest – cell-based, Fluo4 calcium, HEK293 TRPC4beta/mu-opioid, duplicates, 10 µM, confirmation (AID 2426;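 active means fluorescence ratio normalized to control raised more than 50% in primary screen plus both repeat runs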); details: Fluo4 calcium fluorescence, at 10 µM; hits give high values
# [2] = system: transient receptor potential cation channel C4 beta (TRPC4), mouse; assay: TRPC4 cation channel opening, second retest – cell-based, second round, Fluo4, HEK293 TRPC4beta/mu-opioid, 1 µM, confirmation (AID 2461;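 active means primary screen active and over 50% activation in each of two duplicate runs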); details: Fluo4 calcium fluorescence, at 1 µM; hits give high values
# [3] = system: TRPC4 (transient receptor potential cation channel C4 beta), mouse; assay: potentiation of DAMGO EC20 TRPC4 response – cell-based, second round, Fluo-4, HEK293 TRPC4beta/mu-opioid, 1 µM, confirmation (AID 2554;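 active means primary screen hit whose fluorescence ratio, in both repeats, exceeds the weak agonist control mean by 3 SD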); details: DAMGO EC20, Fluo-4 calcium flux, at 1 µM; hits give high values
# [4] = system: TRPC4 beta (transient receptor potential cation channel C4), mouse; assay: potentiation of DAMGO EC20 TRPC4 response – cell-based, Fluo-4, HEK293 TRPC4beta/mu-opioid, confirmation (AID 2555;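 active means primary screen hit whose calcium fluorescence ratio, in both repeats, exceeds the weak agonist control mean by 3 SD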); details: DAMGO EC20, Fluo-4 calcium flux, at 10 µM; hits give high values
# [5] = biological target: Short transient receptor potential channel 4 (Mus musculus) (UniProt Q9QUQ5); assay: blockers of DAMGO-evoked TRPC4 calcium flux – cell-based, Fluo4, HEK293 TRPC4beta/mu-opioid, confirmation (AID 2636;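 active means calcium signal cut by more than 3 SD below the full-agonist control yet still positive, in both repeats and the earlier primary screen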); details: at 10 µM; hits give high values
# [6] = biological target: Short transient receptor potential channel 4 (Mus musculus) (UniProt Q9QUQ5); assay: blockers of DAMGO-evoked TRPC4 calcium flux – cell-based, second round, Fluo4, HEK293 TRPC4beta/mu-opioid, 1 µM, confirmation (AID 2637;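 active means calcium signal ratio cut to more than 3 SD under the fully stimulated control mean yet still positive, in both repeats and the primary screen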;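 on inhibition: percent of integrated ratio relative to wells lacking test compound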); details: at 1 µM; hits give high values
# [7] = biological target: Short transient receptor potential channel 4 (Mus musculus) (UniProt Q9QUQ5); assay: calcium entry via TRPC4 opening agents – cell-based, HEK293 TRPC4/mu-opioid, Fluo-4 calcium, dose response (AID 434937)
# [8] = biological target: Short transient receptor potential channel 4 (Mus musculus) (UniProt Q9QUQ5); assay: potentiation of DAMGO-evoked TRPC4 calcium signal – cell-based, HEK293 TRPC4/mu-opioid, Fluo-4 calcium, EC20 DAMGO, dose response (AID 434941;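 active means earlier screen potentiator hit that boosts the TRPC4 ion channel at some dose, with a dose response; inactive means no potentiation, no dose response, or not a prior hit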;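 further: calcium entry triggered by an EC20 dose of DAMGO at the co-expressed mu-opioid receptor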)
# [9] = biological target: Short transient receptor potential channel 6 (Mus musculus) (UniProt Q61143); assay: TRPC6 blockade by TRPC4 inhibitor hits – cell-based, HEK293, membrane potential dye, duplicate, selectivity assay for TRPC4 inhibitor project, confirmation (AID 434948;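 active means active in primary screen and both duplicates, each dropping signal beyond three positive-control SD with fluorescence still positive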); details: HEK293 TRPC6, membrane potential dye fluorescence, at 10 µM, stimulated with maximal-effect acetylcholine; hits give high values
# [10] = biological target: Short transient receptor potential channel 6 (Mus musculus) (UniProt Q61143); assay: TRPC6 opening by TRPC4 activator hits – cell-based, HEK293, membrane potential dye, duplicate, selectivity assay for TRPC4 activator project, confirmation (AID 434950;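 active means membrane potential signal rise above negative control mean plus 3 SD in both duplicates, also active in the earlier TRPC4 screen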); details: HEK293 TRPC6, membrane potential fluorescence, at 10 µM; activation: hits give high values; outcome: activation
# [11] = biological target: Short transient receptor potential channel 6 (Mus musculus) (UniProt Q61143); assay: positive modulators of mouse TRPC6 channel – HEK293 cells, membrane potential dye, duplicate, selectivity assay for TRPC4 potentiator project, confirmation (AID 434952;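 active means compound raising the membrane signal above positive-control mean plus 3 SD in both repeats, and a primary screen hit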); details: HEK293 TRPC6, membrane potential dye fluorescence, at 10 µM, maximal acetylcholine added after compound; hits give high values
# [12] = biological target: Short transient receptor potential channel 4 (Mus musculus) (UniProt Q9QUQ5); assay: calcium flux activators in TRPC4/5HT1a cells, counter-screen for TRPC4 activator project, cell-based, second counter screen, HEK293 TRPC4/5HT1a, Fluo-4 (AID 434977;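 active means calcium signal rise above buffer-control mean plus 5 SD in both duplicates, and also a hit in the primary screen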); details: Fluo-4 calcium flux, at 10 µM; hits give high values
# [13] = serotonin-gated TRPC4 signal block – cell-based, second counter screen, HEK293 TRPC4/5HT1a, Fluo-4, counter-screen for TRPC4 inhibitor project, confirmation (AID 434978;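 active means primary screen active whose calcium signal fell more than 3 SD beyond the full-serotonin control mean in both duplicate plates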;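 on outcome: serotonin given first at submaximal then at maximal dose after compound preincubation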); details: Fluo-4 calcium flux, at 10 µM, serotonin added to trigger calcium flux; hits give high values
# [14] = system: TRPC4 (mouse), co-expressed with 5HT1a in HEK293; assay: enhancement of serotonin-evoked TRPC4 response – cell-based, second counter screen, HEK293 TRPC4/5HT1a, Fluo-4, counter-screen for TRPC4 potentiator project, confirmation (AID 434979;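 active means signal rise over 3 SD above mean of control wells given weak agonist, in both repeats and first screen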); details: Fluo-4 calcium flux, at 10 µM, serotonin added at its EC20 dose; hits give high values
# [15] = nonspecific calcium rise without TRPC4 – cell-based, HEK293 mu-opioid receptor line, counter-screen for TRPC4 activator project, confirmation (AID 449723;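 active means hit in primary screen, with calcium signal over 5 SD above buffer well mean in both duplicates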;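 further: counter screen cells carry the mu-opioid receptor alone and lack TRPC4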); details: HEK293 mu-opioid cells, Fluo-4 calcium fluorescence, at 10 µM; hits give high values
# [16] = nonspecific potentiation of DAMGO calcium response – cell-based, HEK293 mu-opioid receptor line, counter-screen for TRPC4 allosteric potentiator project, confirmation (AID 449724;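 active means calcium signal rise more than 3 SD above the low-dose agonist control mean, in both duplicate plates and the primary screen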); details: HEK293 mu-opioid receptor cells, Fluo-4 calcium flux, at 10 µM, compound added before EC20 DAMGO stimulus; hits give high values
# Short transient receptor potential channel 6 (Mus musculus), sequence (Q61143 whole entry, looked up): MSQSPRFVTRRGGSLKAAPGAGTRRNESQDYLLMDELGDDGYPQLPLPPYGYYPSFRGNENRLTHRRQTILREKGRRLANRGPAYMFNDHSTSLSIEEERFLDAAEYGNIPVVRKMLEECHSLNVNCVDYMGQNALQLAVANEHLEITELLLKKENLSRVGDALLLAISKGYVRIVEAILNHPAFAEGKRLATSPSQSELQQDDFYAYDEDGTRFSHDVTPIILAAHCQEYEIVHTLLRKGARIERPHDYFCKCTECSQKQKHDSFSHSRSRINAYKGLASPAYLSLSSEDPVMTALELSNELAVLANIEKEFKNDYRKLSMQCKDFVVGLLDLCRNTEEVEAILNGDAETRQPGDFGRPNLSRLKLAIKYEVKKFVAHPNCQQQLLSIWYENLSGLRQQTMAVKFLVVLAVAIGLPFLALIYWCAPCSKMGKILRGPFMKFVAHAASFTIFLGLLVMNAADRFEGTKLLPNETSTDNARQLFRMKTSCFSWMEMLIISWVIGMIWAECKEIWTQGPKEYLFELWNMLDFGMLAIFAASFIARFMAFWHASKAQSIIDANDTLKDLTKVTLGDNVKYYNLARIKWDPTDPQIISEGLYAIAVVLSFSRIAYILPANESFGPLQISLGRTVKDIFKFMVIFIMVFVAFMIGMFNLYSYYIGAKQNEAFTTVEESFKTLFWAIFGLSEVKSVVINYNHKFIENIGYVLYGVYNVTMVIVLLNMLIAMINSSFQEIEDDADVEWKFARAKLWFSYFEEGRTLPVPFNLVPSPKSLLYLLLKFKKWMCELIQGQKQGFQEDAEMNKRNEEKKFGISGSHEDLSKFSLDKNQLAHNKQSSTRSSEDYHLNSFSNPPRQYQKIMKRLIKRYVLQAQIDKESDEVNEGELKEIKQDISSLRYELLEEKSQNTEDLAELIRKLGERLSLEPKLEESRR
# Short transient receptor potential channel 4 (Mus musculus), sequence (Q9QUQ5 whole entry, looked up): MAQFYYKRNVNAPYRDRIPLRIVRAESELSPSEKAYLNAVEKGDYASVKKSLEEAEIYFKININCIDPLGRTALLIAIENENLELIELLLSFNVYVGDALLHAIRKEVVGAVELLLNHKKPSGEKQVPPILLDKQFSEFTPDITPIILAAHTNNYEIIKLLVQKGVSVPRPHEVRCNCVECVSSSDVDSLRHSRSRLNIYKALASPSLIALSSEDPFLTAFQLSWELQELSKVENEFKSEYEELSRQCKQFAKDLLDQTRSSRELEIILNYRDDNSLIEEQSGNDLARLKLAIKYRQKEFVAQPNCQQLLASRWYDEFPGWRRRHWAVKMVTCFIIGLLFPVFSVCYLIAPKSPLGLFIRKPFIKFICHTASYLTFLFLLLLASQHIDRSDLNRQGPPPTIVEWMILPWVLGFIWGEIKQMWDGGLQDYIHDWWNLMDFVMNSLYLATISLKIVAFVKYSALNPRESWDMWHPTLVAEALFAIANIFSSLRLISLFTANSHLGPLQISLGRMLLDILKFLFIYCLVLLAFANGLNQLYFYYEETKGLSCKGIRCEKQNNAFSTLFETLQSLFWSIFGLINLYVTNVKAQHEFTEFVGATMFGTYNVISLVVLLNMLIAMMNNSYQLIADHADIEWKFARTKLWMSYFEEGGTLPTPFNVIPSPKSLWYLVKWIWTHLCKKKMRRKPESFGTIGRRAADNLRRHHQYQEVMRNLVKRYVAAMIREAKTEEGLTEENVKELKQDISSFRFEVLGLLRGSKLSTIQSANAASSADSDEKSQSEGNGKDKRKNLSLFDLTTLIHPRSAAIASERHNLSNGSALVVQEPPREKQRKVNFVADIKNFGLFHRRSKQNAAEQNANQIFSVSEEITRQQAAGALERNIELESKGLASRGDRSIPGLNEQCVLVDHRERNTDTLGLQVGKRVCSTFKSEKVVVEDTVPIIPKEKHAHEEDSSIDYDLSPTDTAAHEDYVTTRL
structure (smiles),measurement,setting,value
O=C(O)CN1C(c2ccccc2O)Nc2ccc(Br)cc2C1c1ccccc1 (stereo unspecified),outcome,[1],inactive
same,outcome,[2],inactive
same,outcome,[3],inactive
same,outcome,[4],inactive
same,inhibition,[5],96% (active)
same,inhibition,[6],45% (active)
same,outcome,[7],inactive
same,outcome,[8],inactive
same,outcome,[9],inactive
same,outcome,[10],inactive
same,outcome,[11],inactive
same,outcome,[12],inactive
same,inhibition,[13],13.5% (active)
same,outcome,[14],inactive
same,outcome,[15],inactive
same,outcome,[16],inactive
Cc1ccc(NC(=O)c2cc(N3C(=O)C=CC3=O)ccc2N2CCOCC2)cc1,outcome,[1],inactive
same,outcome,[2],inactive
same,outcome,[3],inactive
same,outcome,[4],inactive
same,inhibition,[5],91% (active)
same,inhibition,[6],38% (active)
same,outcome,[7],inactive
same,outcome,[8],inactive
same,outcome,[9],inactive
same,outcome,[10],inactive
same,outcome,[11],inactive
same,outcome,[12],inactive
same,inhibition,[13],34.6% (active)
same,outcome,[14],inactive
same,outcome,[15],inactive
same,outcome,[16],inactive
O=C(CN1CCN(Cc2ccccc2Cl)CC1)N=Nc1c(O)[nH]c2ccccc12,outcome,[1],inactive
same,outcome,[2],inactive
same,outcome,[3],inactive
same,outcome,[4],inactive
same,inhibition,[5],90% (active)
same,inhibition,[6],50% (active)
same,outcome,[7],inactive
same,outcome,[8],inactive
same,outcome,[9],inactive
same,outcome,[10],inactive
same,outcome,[11],inactive
same,outcome,[12],inactive
same,outcome,[13],inactive
same,outcome,[14],inactive
same,outcome,[15],inactive
same,outcome,[16],inactive
O=[N+]([O-])c1cccc(N(CC(O)CN2CCCC2)S(=O)(=O)c2ccccc2)c1 (stereo unspecified),outcome,[1],inactive
same,outcome,[2],inactive
same,outcome,[3],inactive
same,outcome,[4],inactive
same,inhibition,[5],101% (active)
same,outcome,[6],inactive
same,outcome,[7],inactive
same,outcome,[8],inactive
same,outcome,[9],inactive
same,outcome,[10],inactive
same,outcome,[11],inactive
same,outcome,[12],inactive
same,outcome,[13],inactive
same,outcome,[14],inactive
same,outcome,[15],inactive
same,outcome,[16],inactive
Clc1ccc(CN2C3=NCCN3c3ccccc32)cc1,outcome,[1],inactive
same,outcome,[2],inactive
same,outcome,[3],inactive
same,outcome,[4],inactive
same,inhibition,[5],99% (active)
same,inhibition,[6],75% (active)
same,outcome,[7],inactive
same,outcome,[8],inactive
same,outcome,[9],inactive
same,outcome,[10],inactive
same,outcome,[11],inactive
same,outcome,[12],inactive
same,inhibition,[13],14.4% (active)
same,outcome,[14],inactive
same,outcome,[15],inactive
same,outcome,[16],inactive
CC(/C=C1\SC(=S)N(C(C(=O)O)C(C)C)C1=O)=C\c1ccccc1 (stereo unspecified),outcome,[1],inactive
same,outcome,[2],inactive
same,outcome,[3],inactive
same,outcome,[4],inactive
same,inhibition,[5],99% (active)
same,outcome,[6],inactive
same,outcome,[7],inactive
same,outcome,[8],inactive
same,outcome,[9],inactive
same,outcome,[10],inactive
same,outcome,[11],inactive
same,outcome,[12],inactive
same,inhibition,[13],16% (active)
same,outcome,[14],inactive
same,outcome,[15],inactive
same,outcome,[16],inactive
CCc1ccc2nc3nc(C)cc(C)c3c(N)c2c1,outcome,[1],inactive
same,outcome,[2],inactive
same,outcome,[3],inactive
same,outcome,[4],inactive
same,inhibition,[5],96% (active)
same,inhibition,[6],41% (active)
same,outcome,[7],inactive
same,outcome,[8],inactive
same,inhibition,[9],27% (active)
same,outcome,[10],inactive
same,outcome,[11],inactive
same,outcome,[12],inactive
same,inhibition,[13],15.6% (active)
same,outcome,[14],inactive
same,outcome,[15],inactive
same,outcome,[16],inactive
Nc1cc(N2CCCCC2)c([N+](=O)[O-])cc1Cl,outcome,[1],inactive
same,outcome,[2],inactive
same,outcome,[3],inactive
same,outcome,[4],inactive
same,inhibition,[5],88% (active)
same,inhibition,[6],42% (active)
same,outcome,[7],inactive
same,outcome,[8],inactive
same,outcome,[9],inactive
same,outcome,[10],inactive
same,outcome,[11],inactive
same,outcome,[12],inactive
same,outcome,[13],inactive
same,outcome,[14],inactive
same,outcome,[15],inactive
same,outcome,[16],inactive
CC1(C)CC2CC(C)(CN2C(=O)c2cc(-c3ccc(O)cc3)on2)C1 (stereo unspecified),outcome,[1],inactive
same,outcome,[2],inactive
same,outcome,[3],inactive
same,outcome,[4],inactive
same,inhibition,[5],81% (active)
same,outcome,[6],inactive
same,outcome,[7],inactive
same,outcome,[8],inactive
same,outcome,[9],inactive
same,outcome,[10],inactive
same,outcome,[11],inactive
same,outcome,[12],inactive
same,inhibition,[13],31.1% (active)
same,outcome,[14],inactive
same,outcome,[15],inactive
same,outcome,[16],inactive
CCOC(=O)C1CCN(CC(O)COc2ccc(C(C)(C)C)cc2)CC1 (stereo unspecified),outcome,[1],inactive
same,outcome,[2],inactive
same,outcome,[3],inactive
same,outcome,[4],inactive
same,outcome,[5],inactive
same,outcome,[6],inactive
same,outcome,[7],inactive
same,outcome,[8],inactive
same,outcome,[9],inactive
same,outcome,[10],inactive
same,outcome,[11],inactive
same,outcome,[12],inactive
same,inhibition,[13],41.5% (active)
same,outcome,[14],inactive
same,outcome,[15],inactive
same,outcome,[16],inactive
NS(=O)(=O)c1ccc(Nc2nc(-c3ccc(O)cc3O)cs2)cc1,outcome,[1],inactive
same,outcome,[2],inactive
same,outcome,[3],inactive
same,outcome,[4],inactive
same,inhibition,[5],98% (active)
same,inhibition,[6],47% (active)
same,outcome,[7],inactive
same,outcome,[8],inactive
same,outcome,[9],inactive
same,outcome,[10],inactive
same,outcome,[11],inactive
same,outcome,[12],inactive
same,outcome,[13],inactive
same,outcome,[14],inactive
same,outcome,[15],inactive
same,outcome,[16],inactive
OCC(Cc1ccccc1)NCc1ccccc1C(F)(F)F (stereo unspecified),outcome,[1],inactive
same,outcome,[2],inactive
same,outcome,[3],inactive
same,outcome,[4],inactive
same,inhibition,[5],60% (active)
same,outcome,[6],inactive
same,outcome,[7],inactive
same,outcome,[8],inactive
same,outcome,[9],inactive
same,outcome,[10],inactive
same,outcome,[11],inactive
same,outcome,[12],inactive
same,outcome,[13],inactive
same,outcome,[14],inactive
same,outcome,[15],inactive
same,outcome,[16],inactive
Clc1ccc(-c2csc3ncnc(NCCN4CCOCC4)c23)cc1,outcome,[1],inactive
same,outcome,[2],inactive
same,outcome,[3],inactive
same,outcome,[4],inactive
same,inhibition,[5],79% (active)
same,inhibition,[6],50% (active)
same,outcome,[7],inactive
same,outcome,[8],inactive
same,outcome,[9],inactive
same,outcome,[10],inactive
same,outcome,[11],inactive
same,outcome,[12],inactive
same,inhibition,[13],38% (active)
same,outcome,[14],inactive
same,outcome,[15],inactive
same,outcome,[16],inactive
N#Cc1c(-c2cccs2)nc(SCc2ccc(Cl)cc2)[nH]c1=O,outcome,[1],inactive
same,outcome,[2],inactive
same,outcome,[3],inactive
same,potentiation,[4],15% (active)
same,inhibition,[5],99% (active)
same,inhibition,[6],40% (active)
same,outcome,[7],inactive
same,outcome,[8],inactive
same,outcome,[9],inactive
same,outcome,[10],inactive
same,outcome,[11],inactive
same,outcome,[12],inactive
same,inhibition,[13],11.9% (active)
same,outcome,[14],inactive
same,outcome,[15],inactive
same,outcome,[16],inactive
Cc1cccc(CN2CCCC(C(=O)Nc3ccccc3Oc3cccnc3)C2)c1 (stereo unspecified),outcome,[1],inactive
same,outcome,[2],inactive
same,outcome,[3],inactive
same,outcome,[4],inactive
same,inhibition,[5],92% (active)
same,outcome,[6],inactive
same,outcome,[7],inactive
same,outcome,[8],inactive
same,outcome,[9],inactive
same,outcome,[10],inactive
same,outcome,[11],inactive
same,outcome,[12],inactive
same,inhibition,[13],35.8% (active)
same,outcome,[14],inactive
same,outcome,[15],inactive
same,outcome,[16],inactive
O=C(CN1CCCCC1)N=Nc1c(O)[nH]c2ccccc12,outcome,[1],inactive
same,outcome,[2],inactive
same,outcome,[3],inactive
same,outcome,[4],inactive
same,inhibition,[5],80% (active)
same,outcome,[6],inactive
same,outcome,[7],inactive
same,outcome,[8],inactive
same,outcome,[9],inactive
same,outcome,[10],inactive
same,outcome,[11],inactive
same,outcome,[12],inactive
same,inhibition,[13],33.5% (active)
same,outcome,[14],inactive
same,outcome,[15],inactive
same,outcome,[16],inactive

# — PubChem BioAssay
